Assay outcomes: PubChem BioAssay, National Center for Advancing Translational Sciences (NCATS)
The list is not random: actives were taken first. Their share in the collection is about 3.2%.
Lassa entry inh = Lassa virus entry inhibition | hit rate 1.2% among 300,000 | AID 540256 | Lassa virus pseudotype entry inhibition, cell reporter | Potency, µM (series often up to 37.9 µM), actives largely listed as inhibitors; calls by dose curve; tested in HEK293 cells; note: nearly all actives have a fitted effect of over 50% in size
VACV mCherry inh = inhibitors of vaccinia virus infection (mCherry reporter signal) | Vaccinia virus mCherry reporter infection, fluorescence | Potency, µM (doses to about 36.5 µM), usual class: inhibitors | hit rate 0.63% among 310,000 | AID 720579; calls by dose curve; tested in A549 cells; note: nearly all actives have a fitted effect of over 35% in size
Vaccinia Venus = vaccinia inhibition (Venus reporter) | Vaccinia virus Venus reporter expression, fluorescence | Potency, µM (doses to about 36.5 µM), hits mostly inhibitors | hit rate 0.46% among 330,000; calls by dose curve; tested in A549 cells; note: nearly all actives have a fitted effect of over 30% in size
MARV entry inh = Marburg virus entry inhibition. Marburg virus pseudotyped entry inhibition, cell reporter. Potency, µM (highest dose often 37.8 µM), actives largely listed as inhibitors. hit rate 1.8% among 300,000. AID 540276; calls by dose curve; tested in HEK293 cells
FMDV inh = antivirals against foot and mouth disease virus. FMDV antiviral cell-based qHTS. Potency, µM (series often up to 57.9 µM), usual class: inhibitors. hit rate 1.2% among 410,000. AID 1159524; calls by dose curve; tested in HEK293T cells; note: read-out not given here; nearly all actives have a fitted effect of over 45% in size
G2M arrest HeLa = HeLa G2/M cell cycle arrest induction | shares compounds with MARV entry inh | HeLa cell cycle G2/M arrest, Hoechst DNA content imaging | Potency, µM, usual class: inhibitors | hit rate 60% among 25 | AID 2441
WI-38 tox = counter-screen for perinucleolar compartment inhibitors: WI-38 cytotoxicity; 120 tested, under 10 active; WI-38 normal lung fibroblasts, ATPLite luminescence ATP viability, 24 h; shares compounds with MARV entry inh; Potency, µM (titrated, usually from 46.1 µM), most hits filed as inhibitors; AID 2729
PNC inh conf = confirmation of perinucleolar compartment assembly inhibitors; PC3M PTB-GFP, PNC prevalence imaging, 16 h; Potency, µM (highest dose often 46.1 µM), hits mostly inhibitors; shares compounds with MARV entry inh; hit rate 50% among 120
PC3M caspase = PC3M caspase 3/7 activation by PNC inhibitor hits; shares compounds with MARV entry inh; PC3M-GFP caspase 3/7 activation, luminescence, 24 h; activity change, positive = activation, % at 46.1 µM; 120 tested, under 10 active
Of the large screens only hits and unclear results are named; the others gave an inactive call (follow-up assays come after a bar, where shown); ! = a repeat was not active. Unless noted, calls come from the whole dose curve; as a rule, active = well fitted curve in the direction sought with a large enough effect; inconclusive = small, poorly fitted or top-dose-only effect, or another doubt; inactive = no such curve, though single readings can be large; an effect the other way counts as inactive or inconclusive.

CCN(CC)C(=O)N1c2ccccc2C=Cc2ccccc21	Lassa entry inh 0.63µM, Vaccinia Venus inconclusive, MARV entry inh 1.1µM, FMDV inh inconclusive (no result: VACV mCherry inh) | WI-38 tox inactive | PNC inh conf 5µM | PC3M caspase inactive
Cc1ccc(NC(=O)COC(=O)c2ccc(Cl)nc2)cc1S(=O)(=O)N1CCCCC1	none (no result: Lassa entry inh, VACV mCherry inh, Vaccinia Venus, MARV entry inh)
COc1cc(/C=N/NC(=O)c2ccc3nc[nH]c3c2)cc(OC)c1OC	none
Cc1cccc(C)c1Nc1c(-c2ccc(N3CCOCC3)cc2)nc2ncccn12	none | WI-38 tox inactive | PNC inh conf inactive | PC3M caspase inactive
Cc1ccc(S(=O)(=O)n2nc(-c3ccco3)nc2N)cc1	none
COc1cc(/C=N/NC(=O)c2ccc(CSc3nc4ccccc4[nH]3)cc2)cc(OC)c1OC	Lassa entry inh inconclusive, MARV entry inh inconclusive, FMDV inh inconclusive | WI-38 tox inactive | PNC inh conf inactive | PC3M caspase inactive
CCOC(=O)NC1(NC(C)C)Oc2ccccc2O1	none
Cc1ccc(Nc2c(-c3ccc(N4CCOCC4)cc3)nc3ncccn23)c(C)c1	VACV mCherry inh inconclusive, MARV entry inh inconclusive
O=C(N/N=C/c1ccccc1O)c1cccc(C(F)(F)F)c1	Lassa entry inh inconclusive, VACV mCherry inh 3.5µM, Vaccinia Venus inconclusive, MARV entry inh 5.6µM | WI-38 tox inactive | PNC inh conf 28µM | PC3M caspase inactive
CC12CCC3c4ccc(O)cc4CCC3C1CCC2O (configuration not stated)	none (no result: Lassa entry inh, VACV mCherry inh, Vaccinia Venus, MARV entry inh)
CCC1(O)CC2CN(CCc3c([nH]c4ccccc34)C(C(=O)OC)(c3cc4c(cc3OC)N(C=O)C3C(O)(C(=O)OC)C(OC(C)=O)C5(CC)C=CCN6CCC43C65)C2)C1 (configuration not stated)	Lassa entry inh inconclusive, VACV mCherry inh inconclusive, Vaccinia Venus inconclusive, MARV entry inh inconclusive
CCN(CC)S(=O)(=O)c1ccc(C2=NOC3(C2)N(C)c2ccccc2C3(C)C)cc1 (configuration not stated)	Lassa entry inh 0.73µM, MARV entry inh 1.8µM | WI-38 tox inactive | PNC inh conf 5µM | PC3M caspase inactive
CCOC(=O)NC1(Nc2ccc(C)cc2)Oc2ccccc2O1	Lassa entry inh inconclusive | WI-38 tox inactive | PNC inh conf inactive | PC3M caspase inactive
C[C@]12CC[C@@H]3c4ccc(O)cc4CC[C@H]3[C@@H]1CC[C@@H]2O	Lassa entry inh inconclusive, MARV entry inh inconclusive | G2M arrest HeLa 10
CCN(CC)S(=O)(=O)c1ccc(-c2nnco2)cc1	none
CCC1(O)CC2CN(CCc3c([nH]c4ccccc34)[C@@](C(=O)OC)(c3cc4c(cc3OC)N(C=O)C3[C@]45CCN4CC=C[C@@](CC)([C@@H](OC(C)=O)[C@]3(O)C(=O)OC)[C@H]45)C2)C1 (some centres not stated)	MARV entry inh 13µM! (no result: Lassa entry inh, VACV mCherry inh, Vaccinia Venus, FMDV inh) | G2M arrest HeLa inconclusive
CCCN(C(=O)CSc1nc2ccccc2n1CC)C1CCS(=O)(=O)C1 (configuration not stated)	none
COc1cc2c(cc1O)CCC1C2CC[C@]2(C)[C@@H](O)CC[C@@H]12 (some centres not stated)	MARV entry inh inconclusive (no result: Lassa entry inh, VACV mCherry inh, Vaccinia Venus, FMDV inh) | G2M arrest HeLa 1.1
CNc1ccc2oc(C[C@H]3O[C@@]4(CC[C@H]3C)O[C@H]([C@H](C)C(=O)c3ccc[nH]3)[C@H](C)C[C@H]4C)nc2c1C(=O)O	Lassa entry inh 0.23µM, VACV mCherry inh 3.5µM, Vaccinia Venus 2.5µM, MARV entry inh 2.9µM, FMDV inh inconclusive | G2M arrest HeLa 4.5
O=C(OC1CCOC1=O)C1CCN(S(=O)(=O)c2c(Cl)cccc2Cl)CC1 (configuration not stated)	MARV entry inh inconclusive
CCOC(=O)CSc1nc2c(sc3ccc([N+](=O)[O-])cc32)c(=O)n1Cc1ccco1	none | WI-38 tox inactive | PNC inh conf inactive | PC3M caspase inactive
